The list is not random: actives were taken first. Their share in the collection is about 2.4%.
NadD inh – inhibitors of Staphylococcus aureus NadD | actives 0.78% (n = 360,000) | inhibition, % at 20 µM | purified NadD enzyme, colorimetric absorbance read-out; in the data active means inhibition above about 26%
PREPL inhibitor – inhibits the human prolyl oligopeptidase-like enzyme. Q4J6C6. actives 0.68% (n = 320,000). inhibition, % at 5.96 µM. recombinant PREPL, fluorescence polarization activity-based probe. AID 2751; in the data active means inhibition above about 43%
PP1 counter – blocks human PP1-alpha phosphatase, a PP5 counter-screen. P62136. purified PP1alpha, OMFP fluorescence. inhibition, % at 6.7 µM. actives 0.9% (n = 320,000);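 active means inhibition above the mean inhibition of all tested compounds plus 3 SD, computed separately for each screening campaign, cut at about 15% in these data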
Target sequence (P62136 whole entry, looked up): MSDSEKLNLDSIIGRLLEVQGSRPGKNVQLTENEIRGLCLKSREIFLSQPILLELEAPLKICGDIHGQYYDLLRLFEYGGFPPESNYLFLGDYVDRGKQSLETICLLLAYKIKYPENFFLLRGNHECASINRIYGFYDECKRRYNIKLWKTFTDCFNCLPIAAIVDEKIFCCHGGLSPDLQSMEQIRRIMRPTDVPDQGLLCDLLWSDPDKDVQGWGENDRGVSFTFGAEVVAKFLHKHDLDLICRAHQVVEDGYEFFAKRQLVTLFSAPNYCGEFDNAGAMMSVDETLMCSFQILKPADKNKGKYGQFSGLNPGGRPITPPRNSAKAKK
Rpn11 block – blocks the human proteasome subunit Rpn11; O00487; human 26S proteasome, Ub4-pepOG fluorescence polarization; 20S core pre-blocked with epoxomicin; inhibition, % at 20 µM; actives 0.59% (n = 360,000); AID 588493;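 active means inhibition at 20 µM, scaled to each plate's controls, above about 33%, limit read from the data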
Target sequence (O00487 whole entry, looked up): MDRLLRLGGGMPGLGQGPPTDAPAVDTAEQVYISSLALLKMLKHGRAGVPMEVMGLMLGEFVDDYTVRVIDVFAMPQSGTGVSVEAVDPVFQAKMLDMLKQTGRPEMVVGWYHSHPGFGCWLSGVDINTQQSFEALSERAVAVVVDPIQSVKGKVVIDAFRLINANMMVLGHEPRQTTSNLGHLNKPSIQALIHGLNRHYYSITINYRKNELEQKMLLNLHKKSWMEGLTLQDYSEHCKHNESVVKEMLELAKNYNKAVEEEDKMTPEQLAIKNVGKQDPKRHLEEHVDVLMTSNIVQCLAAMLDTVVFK
PP5 primary – inhibitors of human protein phosphatase 5 (PP5). P53041. purified PP5c, OMFP substrate fluorescence. actives 0.18% (n = 320,000). AID 1987. inhibition, % at 6.7 µM;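 active means inhibition above the campaign's mean inhibition across all tested compounds plus 3 SD, cut at about 9.5% in these data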
Rpn11 confirm – Rpn11 inhibition confirmation, single concentration; shares compounds with Rpn11 block; purified human 26S proteasome, Ub4-pepOG fluorescence polarization; proteasome pretreated with epoxomicin; inhibition, % at 20 µM; actives 29% (n = 1,900)
MMP-2 counter – MMP-2 (human) inhibition counter-screen; recombinant MMP-2, FRET peptide cleavage fluorescence; inhibition, % at 20 µM; shares compounds with Rpn11 block; actives 4% (n = 1,900);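 further: human MMP-2 activated beforehand with APMA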
Thrombin inh – counter-screen for RPN11 inhibitors: inhibition of bovine thrombin; shares compounds with Rpn11 block; bovine thrombin cleavage of Ub4-pepOG, fluorescence polarization; inhibition, % at 20 µM; actives 13% (n = 1,900); AID 602333;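 active means mean inhibition at least 40% at 20 µM, or signal 3 deviations below plate average, so some actives read negative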
A number is an active result; - = inactive; . = no result given; + = active, no number; ! = a repeat was not active. Unless noted, no stated cut-off is given here; in the data, active means inhibition above about 40%; inactive means the rest.

SMILES	NadD inh	PREPL inhibitor	PP1 counter	Rpn11 block	PP5 primary	Rpn11 confirm	MMP-2 counter	Thrombin inh
CC(NC(=O)c1ccccc1F)c1nnc(SCC(=O)Nc2nnc(C3CC3)s2)n1C (stereo not drawn)	-	-	-	-	-	.	.	.
COc1cc(/C=N/NC(=O)c2cccnc2)ccc1OCC(=O)Nc1ccccc1Cl	-	-	-	142.2	-	+	-	-
O=C(c1ccnc(Cl)c1)N1CCCC(N2CCN(c3ccccc3F)CC2)C1 (stereo not drawn)	-	-	-	53.5	-	-	-	-
Cc1cc(=O)oc2cc(OCC(=O)c3ccc4c(c3)NC(=O)CO4)ccc12	-	-	-	45	-	-	-	-
Cc1ccnc(NS(=O)(=O)c2ccc(NC(=O)CC(C)c3ccccc3)cc2)n1 (stereo not drawn)	-	-	-	-	-	.	.	.
COc1cccc2cc(C(=O)C3=C(O)C(=O)N(CCN4CCOCC4)C3c3ccc(Cl)cc3)oc12 (stereo not drawn)	-	-	-	-	-	.	.	.
Cc1cc(C(=O)COC(=O)c2ccc(NC(=O)CC#N)cc2)c(C)n1CCc1ccc(F)cc1	-	-	-	53	-	-	-	-
Fc1cccc(Nc2nc3ccccc3n3nnnc23)c1	-	-	-	-	-	.	.	.
O=C(Nc1cccc(-n2cnnn2)c1)c1ccc(C(F)(F)F)cc1	-	-	-	-	-	.	.	.
Cc1ccc(-c2cc3c(N=O)c4ccccc4c-3n[nH]2)cc1	-	-	-	69	-	-	-	-
C#CCOCCOCCOCCNc1nc(N2CCN(C(=O)CCCCCCCCCCNC(=O)[C@H](CCCCN)n3cc(C[C@@H](C)CC)nn3)CC2)nc(N2CCN(C(=O)CCCCCCCCCCNC(=O)[C@H](CCCCN)n3cc(C[C@@H](C)CC)nn3)CC2)n1	48	46	55	87	-	45	-	-
O=C(N/N=C/C=C/c1ccccc1)c1cc2c(ccc3ccccc32)o1	-	-	-	99	-	-	-	-
COc1ccc(C(OCC2CO2)c2ccc(OC)cc2)cc1 (stereo not drawn)	.	-	-	.	-	.	.	.
CCC(=O)N1CCN(c2ccc(NC(=O)COc3ccccc3Cl)cc2)CC1	-	-	-	-	-	.	.	.
COc1cc(C(=O)N2CCCCC2c2cc(C(=O)Nc3ccccc3Cl)no2)cc(OC)c1C (stereo not drawn)	-	.	.	-	.	.	.	.
Cc1ccc(N(Cc2ccccc2)C(=O)c2cc(S(=O)(=O)N3CCOCC3)ccc2F)cc1	-	-	-	46	-	-	-	-
CC(C)N(C(=O)C[n+]1ccc(/C=N/O)cc1)C(C)C	-	-	-	44	-	-	-	-
CSc1ccc(/C=C/C(=O)c2c(O)cc(C)oc2=O)cc1	-	-	-	53	-	70	-	131
CN(C(=O)COC(=O)C1CCN(S(=O)(=O)c2ccc3c(c2)OCCO3)CC1)c1ccccc1	-	-	-	-	-	.	.	.
N/C(=N\N=C/c1ccc(Br)cc1)N/N=C\c1ccc(Br)cc1	-	-	-	-	-	.	.	.
Cc1nc2ccc(NC(=O)[C@@H](NC(=O)c3c(F)cccc3F)C(C)C)cc2s1	-	-	-	50.1	-	58.1	-	70.2
C=C(C)C(=O)Nc1cccc(C2=NOC3(C2)C[C@@H](C(N)=O)N(C(=O)C(=C)C)C3)c1 (stereo partly drawn)	-	-	-	-	-	.	.	.
Nc1ccc(/C=C/C(=O)c2ccco2)cc1	-	-	-	90.1	-	76.7	-	66.7
COC(=O)c1ccc(C)c(NC(=O)CSc2sc3c(O)cc(=O)[nH]c3c2C#N)c1	-	-	-	44	-	-	-	-
CCOc1ccc(CCNC(=O)Cn2c(=O)c3cccn3c3cccnc32)cc1	-	-	-	42	-	-	-	-
SMILES	NadD inh	PREPL inhibitor	PP1 counter	Rpn11 block	PP5 primary	Rpn11 confirm	MMP-2 counter	Thrombin inh
Cc1ccc([C@H]2C(C(=O)O)=CC[C@@H](c3ccc(C(C)C)cc3)N2S(=O)(=O)c2ccc(C)cc2)cc1	-	-	.	-	.	.	.	.
N=c1c(C(=O)NCc2ccco2)cc2c(=O)n3ccccc3nc2n1CCc1ccccc1	-	-	-	-	-	.	.	.
Cc1ccc(-c2nc3ccc(Br)cn3c2Cc2cccc(Cl)c2)cc1	-	.	.	-	.	.	.	.
Cc1cccc(N=C2NC(=O)/C(=C\c3cccs3)S2)c1	-	-	-	42	-	-	-	-
COc1ccc(-c2cc(C(=O)NN)n(-c3ccccc3)n2)cc1	-	-	-	-	-	.	.	.
CC(=O)C1=C(O)C2(C)c3c(O)c(C)c(O)c(C(C)=O)c3OC2CC1=O (stereo not drawn)	-	.	.	53.6	.	69.2	-	90.7
CN(C)c1ccc(-c2ccnc3c2CC(C)(C(=O)NCc2ccc(F)c(F)c2)O3)cc1 (stereo not drawn)	-	.	.	-	.	.	.	.
Cc1ccc(C(=O)COC(=O)c2cc(=O)[nH]c3ccccc23)cc1C	-	-	-	100	-	59	-	-
CCCCn1c(N)c(N(CCOC)C(=O)C2CCN(S(=O)(=O)c3ccc(Cl)cc3)CC2)c(=O)[nH]c1=O	-	-	-	-	-	.	.	.
O=C(CCN1C(=O)/C(=C\c2cccs2)SC1=S)Nc1ccccn1	-	-	-	60.7	-	60.5	-	-
CC1CCCN(S(=O)(=O)c2cccc(C(=O)OCC(=O)N(C)Cc3c(F)cccc3Cl)c2)C1 (stereo not drawn)	-	-	.	-	.	.	.	.
CCOC(=O)C1=C(C)N=c2s/c(=C\c3ccc(OCC(=O)O)cc3)c(=O)n2C1c1ccc(Cl)cc1 (stereo not drawn)	-	.	.	46	.	91	-	-
CCOC1=C/C(=C/c2c(N)n3nc(CC(=O)N4CCCC4)sc3nc2=O)C=CC1=O	-	-	-	71	-	-	-	-
COc1cc(/C=C2\SC(=S)N(NS(=O)(=O)c3ccc(C)cc3)C2=O)ccc1O	-	-	-	99	-	83	-	90
C/C(=N\Nc1nc2ccccc2[nH]1)c1ccccn1	-	-	-	-	-	.	.	.
Cc1ccc(C(=O)COc2ccc3c(C)cc(=O)oc3c2)cc1	-	-	-	-	-	.	.	.
O=S(=O)(c1ccc(Br)s1)N1CCN(c2ccccc2)CC1	-	-	-	51.6	-	-	-	-
Cc1cc(O)cc(O)c1C=NCc1ccco1	-	-	-	-	-	.	.	.
O=[N+]([O-])c1ccc(NN=C(Oc2ccccc2)c2ccc([N+](=O)[O-])cc2)cc1	-	.	.	42	.	-	-	-
CCn1c(SCC(=O)c2c[nH]c3ccccc23)nnc1-c1cccs1	-	-	-	46	-	79	-	44
O=[N+]([O-])c1ccc(N/N=C\c2cccn2-c2ccccc2)nc1	-	-	-	58	-	44	-	-
COc1ccc(CCn2c(O)cc3nn(-c4nc5ccccc5s4)c(=O)c-3c2C)cc1	72.7	-	17.3	54.9	-	-	-	-
CCOC(=O)C1=C(C)N=c2s/c(=C/c3ccc(OCC(=O)O)c(OC)c3)c(=O)n2C1c1ccc(Cl)cc1 (stereo not drawn)	-	-	-	53	-	93	-	-
CC1=NN(c2ccc(C)cc2)C(=O)/C1=C\C=C\c1ccccc1	-	-	-	-	-	.	.	.
Cc1cc(C=C2C(=O)c3ccccc3C2=O)c(C)n1-c1ccc(C(=O)O)cc1	-	-	-	40.5	-	-	-	-
Cc1ccc(OCC(=O)N2CCCC(CO)(CCOc3ccccc3)C2)cc1 (stereo not drawn)	-	-	-	-	-	.	.	.

Screening results: PubChem BioAssay, several laboratories
